Measurements: the supplement of paper PMC11219838
Unmarked numbers belong to inactive results.

test system: Caenorhabditis elegans L1 (N2); assay: survival and reproduction score of C. elegans L1 (0: 0-10 living worms, 1: 11-20, 2: 21-50, 3: >50, 4: overgrown) (score 0-4); higher = more worms, less nematicidal, active = 1 or less; extreme values may be limits of the assay; conditions: 60 µM; 6 days; temperature: 20 °C
How it was run: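 Each 96-well well received about 20 synchronized N2 L1 worms of C. elegans, E. coli HB101 and liquid NGM, plus compound pinned to 60 µM final (0.6% v/v DMSO). Sealed plates were incubated with shaking at 200 rpm, 20 °C, for 6 days. Survival and reproduction were rated under a dissection microscope as an ordinal score of living worms per well, averaged across biological replicates. The scale spanned 0 (0–10 worms) to 4 (overgrown, starved), and there were two replicates.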

Row | Compound | survival and reproduction score
1 | O=C(CSc1nnc(-c2ccccc2Cl)o1)Nc1nccs1 | 4
2 | COc1nc(-c2ccc(Cl)cc2)ccc1-c1noc(-c2ccncc2)n1 | 4
3 | O=C(CSc1nnc(-c2ccc(Br)cc2)o1)NC1CCCCC1 | 4
4 | CCOc1cc(-c2nc(-c3ccc(OC)cc3)no2)cc(OCC)c1OCC | 4
5 | Brc1ccc(-c2noc(COc3ccccc3)n2)cc1 | 4
6 | N#Cc1ccc(OCc2nc(-c3ccc(Br)o3)no2)cc1 | 4
7 | O=C(CSc1nnc(-c2ccccc2)o1)OCc1ccccc1 | 4
8 | COc1ccc(-c2nnc(SCC(=O)c3ccc(C)o3)o2)cc1 | 2
9 | COc1cccc(-c2noc(COc3cccc(C)c3)n2)c1 | 4
10 | Fc1ccccc1OCc1nc(-c2ccc(Cl)cc2)no1 | 4
11 | CCc1ccc(C(=O)Nc2ccccc2-c2nc(-c3ccncc3)no2)cc1 | 4
12 | COc1ccc(-c2nnc(SCc3ccc(Cl)cc3Cl)o2)cc1 | 4
13 | COc1ccc(-c2nnc(SCC(=O)Nc3ccc(Cl)cc3Cl)o2)cc1 | 2
14 | O=C(CSc1nnc(-c2cccc(Cl)c2)o1)Nc1ccccc1 | 4
15 | CCc1ccc(NC(=O)CSc2nnc(-c3ccco3)o2)cc1 | 4
16 | Ic1ccc(CSc2nnc(-c3ccco3)o2)cc1 | 3.5
17 | COc1nc2ccc(C)cc2cc1-c1noc(-c2ccncc2)n1 | 4
18 | COc1ccccc1NC(=O)c1ccccc1-c1nc(-c2ccccc2F)no1 | 4
19 | CCOc1ccccc1NC(=O)CSc1nnc(-c2ccco2)o1 | 4
20 | O=C(CSc1nnc(-c2ccc(Br)cc2)o1)N1CCCCCC1 | 4

Row | Compound | survival and reproduction score
21 | Cc1ccc(-c2noc(CSc3nc(C)cc(C)n3)n2)cc1 | 4
22 | O=C(CSc1nnc(-c2ccccc2Cl)o1)NCc1ccccc1 | 4
23 | COc1ccc(Cl)cc1NC(=O)CSc1nnc(-c2ccc(C)cc2)o1 | 4
24 | Cc1cc(C)nc(SCc2nc(-c3ccccc3)no2)n1 | 4
25 | CC1CCN(C(=O)CSc2nnc(-c3cc4ccccc4o3)o2)CC1 | 4
26 | Cc1ccccc1OCc1nc(-c2cccc(C(F)(F)F)c2)no1 | 4
27 | Cc1cccc(-c2noc(-c3cccc(Cl)c3)n2)c1 | 4
28 | Clc1ccc(CSc2nnc(-c3ccccc3)o2)c(Cl)c1 | 4
29 | CCOc1nc(-c2ccc(C)cc2)ccc1-c1noc(-c2cccnc2)n1 | 4
30 | Cc1ccccc1-c1noc(CSc2nc3ccccc3[nH]2)n1 | 4
31 | Fc1ccc(CSc2nnc(-c3ccccn3)o2)cc1 | 4
32 | Cc1nc(CSc2nnc(-c3ccc(Cl)cc3)o2)cs1 | 4
33 | Cc1cc(OCc2nc(-c3ccccn3)no2)c(C)cc1Br | 4
34 | Cc1ccccc1OCc1nc(-c2ccc(F)cc2)no1 | 4
35 | Cc1ccc(-c2noc(-c3ccc(C)cc3Cl)n2)cc1 | 4
36 | Cc1cc(C)c(C)c(OCc2nc(-c3ccccc3)no2)c1 | 4
37 | COc1ccc(OC(C)c2nc(-c3cccnc3)no2)cc1 (centres undefined) | 4
38 | Cc1cccc(-c2nnc(SCC(=O)Nc3ccccc3F)o2)c1 | 4
39 | CC(C)(C)C(=O)Nc1ccccc1-c1nc(-c2ccncc2)no1 | 4
